A selection: hits, their analogues and other compounds. The true share with any hit is near 9.2%.
SMN2 splice up: increases expression of the SMN2 splice variant. 2.8% of 210,000 active. Potency, µM (top dose mostly 46.1 µM), for the others: at the highest dose activity change, positive = activation, hits mostly activators. HEK293 SMN2-luciferase splicing reporter, luminescence, 30-36 h; also: % of control where 0% means no effect; nearly all actives have a fitted effect of over 55% in size
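qHTS luciferase splicing reporter: luminescence rises when SMN2 exon 7 is included in transfected HEK293 cells. Compound exposure lasted 30-36 h at 37C, with 4.5 mM final sodium butyrate as control, followed by a ONE-Glo read.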
NPC1 prom act: activators of NPC1 promoter. Potency, µM (doses to about 9.22 µM), for inactives: at the top dose activation, hits mostly activators. 2.4% of 320,000 active. Huh7 NPC1 promoter luciferase reporter, 24 h. AID 485313; also: % of control where 0% means no effect; nearly all actives have a fitted effect of over 60% in size
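NPC1 promoter–luciferase Huh7 cells; 24 h compound; luminescence.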
ELG1 DNA repair: blocks ELG1-dependent DNA repair in HEK293T cells | AID 504467 | Potency, µM (top dose mostly 46.1 µM), inactives show at the highest dose activity change, negative = inhibition, hits mostly inhibitors | 2.3% of 330,000 active | HEK293T ELG1-luciferase reporter, luminescence, 16 h; DNA damage induced by 5-fluorouridine; also: % is scaled to controls: 0 for no effect and ±100 for the full control effect; nearly all actives have a fitted effect of over 55% in size
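Reporter activity after DNA damage by 5-fluorouridine is monitored. Compound-treated cells incubate 16 hr at 37 °C, then ONE-Glo is added for 30 min before luminescence reading.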
FLuc modulator: firefly luciferase modulation, counter-screen for miR-21 project; 6.9% of 360,000 active; AID 588342; P08659; purified FLuc, Km substrates, luminescence inhibition; Potency, µM (series often up to 57.5 µM), for the others: top-dose activity change, negative = inhibition, hits mostly inhibitors;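 also: plate controls were vehicle for no effect and reference inhibitor for full effect; nearly all actives have a fitted effect of over 55% in size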
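Purified P. pyralis luciferase, 10 nM final, with Km-level 10 uM D-luciferin and 10 uM ATP in 50 mM Tris acetate pH 7.5, 10 mM Mg acetate, 0.01% Tween-20, 0.05% BSA; 6-point qHTS titration about 60 µM downward; luminescence read.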
ELG1 genotox: inducers of genotoxicity in HEK293T ELG1-luciferase cells. 1.3% of 330,000 active. Potency, µM (series often up to 46 µM), inactives show at the top dose activity change, positive = activation, most hits filed as activators. AID 504466. HEK293T ELG1-luciferase reporter, luminescence, 16 h; also: % of control where 0% means no effect; nearly all actives have a fitted effect of over 60% in size
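Step 1: seed 2,000 HEK293T ELG1-luciferase cells per well. Step 2: add compound or DMSO, incubate 16 hr at 37 °C. Step 3: ONE-Glo, 30 min at room temperature, read luminescence.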
Rab9 promoter act: activators of Rab9 promoter; AID 485297; Potency, µM (doses to about 9.22 µM), without a hit: top-dose activation, negative = inhibition, hits mostly activators; Huh7 Rab9 promoter-luciferase reporter, luminescence, 24 h; 2.8% of 320,000 active; also: % of control where 0% means no effect; nearly all actives have a fitted effect of over 60% in size
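Luminescence from Amplite-detected luciferase (10 minutes, ambient) reports Rab9 promoter activation. Before that, stable Rab9-luciferase Huh7 cells (1500/well, reduced-serum OP-MEM I plus 10% FBS) were exposed to compound for 24 hours at 37C.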
ELG1 FLuc counter: luciferase inhibition in cell-free luciferin readout for ELG1 hits | shares compounds with ELG1 DNA repair | cell-free firefly luciferase luminescence counter-screen, ViewLux | Potency, µM (series often up to 46.1 µM), inactives show top-dose activity change, negative = inhibition, actives largely listed as inhibitors | 3% of 350 active | AID 624247; also: % is scaled to controls: 0 for no effect and ±100 for the full control effect
ELG1 Luc conf: human ELG1 repair inhibition, luciferase-tagged ELG1 confirmation; shares compounds with ELG1 DNA repair; HEK293T ELG1-luciferase levels, luminescence; cells co-treated with 5-fluorouridine; Potency, µM (highest dose often 46.1 µM), without a hit: at the highest dose activity change, negative = inhibition, usual class: inhibitors; 68% of 670 active; AID 624248; also: % is scaled to controls: 0 for no effect and ±100 for the full control effect; nearly all actives have a fitted effect of over 55% in size
Target sequence (Q96QE3 whole entry, looked up): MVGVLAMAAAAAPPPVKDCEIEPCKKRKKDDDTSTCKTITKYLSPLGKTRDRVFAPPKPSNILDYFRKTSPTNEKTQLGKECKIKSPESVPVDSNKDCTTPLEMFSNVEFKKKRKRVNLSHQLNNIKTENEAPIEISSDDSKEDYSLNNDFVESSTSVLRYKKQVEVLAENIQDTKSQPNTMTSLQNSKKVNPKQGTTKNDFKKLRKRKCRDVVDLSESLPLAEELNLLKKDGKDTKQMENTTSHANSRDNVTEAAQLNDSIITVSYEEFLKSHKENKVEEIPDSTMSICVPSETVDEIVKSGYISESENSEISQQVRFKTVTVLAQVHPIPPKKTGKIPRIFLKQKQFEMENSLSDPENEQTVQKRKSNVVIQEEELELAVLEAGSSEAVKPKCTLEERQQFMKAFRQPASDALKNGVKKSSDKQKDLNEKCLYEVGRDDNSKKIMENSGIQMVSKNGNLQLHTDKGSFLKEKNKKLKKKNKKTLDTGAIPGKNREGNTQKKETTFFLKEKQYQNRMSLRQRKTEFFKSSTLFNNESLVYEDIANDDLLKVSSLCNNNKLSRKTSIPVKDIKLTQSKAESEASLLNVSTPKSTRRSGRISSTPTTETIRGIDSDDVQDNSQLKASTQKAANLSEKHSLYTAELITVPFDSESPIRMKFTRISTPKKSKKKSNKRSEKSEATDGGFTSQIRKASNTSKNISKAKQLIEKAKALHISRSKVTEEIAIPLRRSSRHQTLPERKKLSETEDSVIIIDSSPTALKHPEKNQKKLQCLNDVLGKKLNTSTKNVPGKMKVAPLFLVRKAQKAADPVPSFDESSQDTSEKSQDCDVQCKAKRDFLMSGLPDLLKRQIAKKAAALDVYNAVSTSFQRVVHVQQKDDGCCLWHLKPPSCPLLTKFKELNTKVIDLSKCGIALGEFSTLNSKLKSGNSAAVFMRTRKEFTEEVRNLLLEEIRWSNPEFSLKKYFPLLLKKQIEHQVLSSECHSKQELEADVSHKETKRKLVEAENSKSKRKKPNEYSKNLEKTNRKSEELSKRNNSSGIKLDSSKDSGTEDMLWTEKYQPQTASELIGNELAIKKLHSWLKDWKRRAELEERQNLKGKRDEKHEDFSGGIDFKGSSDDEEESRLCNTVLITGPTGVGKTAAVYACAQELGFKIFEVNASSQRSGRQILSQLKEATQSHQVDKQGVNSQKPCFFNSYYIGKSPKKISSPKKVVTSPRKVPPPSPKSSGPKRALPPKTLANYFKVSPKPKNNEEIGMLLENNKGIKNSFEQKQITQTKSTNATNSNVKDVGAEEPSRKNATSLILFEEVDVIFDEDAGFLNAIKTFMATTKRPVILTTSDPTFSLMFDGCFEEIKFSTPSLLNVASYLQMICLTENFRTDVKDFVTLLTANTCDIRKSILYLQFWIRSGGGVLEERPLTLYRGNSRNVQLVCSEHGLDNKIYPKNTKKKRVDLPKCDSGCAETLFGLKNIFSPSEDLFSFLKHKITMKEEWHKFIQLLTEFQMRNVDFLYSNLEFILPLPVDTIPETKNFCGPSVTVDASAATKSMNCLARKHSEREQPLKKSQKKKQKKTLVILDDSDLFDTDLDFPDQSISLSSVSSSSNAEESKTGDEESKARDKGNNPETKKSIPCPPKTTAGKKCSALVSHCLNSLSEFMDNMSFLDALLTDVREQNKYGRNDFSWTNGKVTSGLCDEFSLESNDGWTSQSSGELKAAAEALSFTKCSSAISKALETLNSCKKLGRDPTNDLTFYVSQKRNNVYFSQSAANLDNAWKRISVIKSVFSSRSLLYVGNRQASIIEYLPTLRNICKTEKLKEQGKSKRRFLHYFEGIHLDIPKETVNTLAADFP
ELG1-Luc MMS: MMS-stimulated human ELG1 repair inhibition, confirmed | shares compounds with ELG1 DNA repair | HEK293T luciferase-tagged ELG1 level, MMS stimulated | Potency, µM (titrated, usually from 46.1 µM), for inactives: at the top dose activity change, negative = inhibition, usual class: inhibitors | 53% of 670 active; also: % is scaled to controls: 0 for no effect and ±100 for the full control effect; nearly all actives have a fitted effect of over 60% in size
ELG1 5-FU: confirmation of ELG1 repair inhibitors: viability with 5FU. shares compounds with ELG1 DNA repair. cell viability with 5-FU, ELG1-dependent repair. Potency, µM (series often up to 46.1 µM), for inactives: at the top dose activity change, negative = viability loss, most hits filed as cytotoxic. 670 tested, under 10 active. AID 624250;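 also: ELG1-luc HEK293T cells cotreated with 5-fluorouridine at 10 µM final; viability measured 16 h after compound addition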
ELG1 MMS cell: confirmation of ELG1 repair inhibitors: viability with MMS; shares compounds with ELG1 DNA repair; AID 624251; 33% of 670 active; Potency, µM (doses to about 46.1 µM), without a hit: at the highest dose activity change, negative = viability loss, most hits filed as cytotoxic; Cell viability with MMS, ELG1-dependent DNA repair;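 also: ELG1-luc HEK293T cells co-treated with 10 µM MMS; viability read 16 h after compound addition; % is scaled to controls: 0 for no effect and ±100 for the full control effect; nearly all actives have a fitted effect of over 60% in size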
Cell viab unstim: affects unstimulated cell viability, ELG1 hit counter-screen; cell viability counter-screen, unstimulated, luminescence; Potency, µM (series often up to 45.9 µM), for the others: top-dose activity change, negative = loss of viability, most hits filed as cytotoxic; shares compounds with ELG1 DNA repair; 8% of 900 active;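 also: compound exposure lasted 16 hours before reading; % is scaled to controls: 0 for no effect and ±100 for the full control effect; nearly all actives have a fitted effect of over 55% in size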
FLuc biochem: firefly luciferase inhibition counter-screen; shares compounds with ELG1 DNA repair; purified firefly luciferase, luminescence counter-screen; Potency, µM (top dose mostly 57.5 µM), for the others: at the top dose activity, negative = inhibition, hits mostly inhibitors; 10% of 350 active; AID 624253; also: % is scaled to controls: 0 for no effect and ±100 for the full control effect
* = called active by the depositor; [ ] = another dose, or the depositor's remark. Calls follow the shape of the dose curve; as a rule, active = well fitted curve in the direction sought with a large enough effect; inconclusive = small, poorly fitted or top-dose-only effect, or another doubt; inactive = no such curve, though single readings can be large; an effect the other way counts as inactive or inconclusive. Potency is read from the fitted curve at half-maximal effect.

Screening COc1cccc(-c2nc3c(c(SCC(=O)N4CCOCC4)n2)Cc2c(CO)cnc(C)c2O3)c1 returned NPC1 prom act -1%, ELG1 DNA repair 4.6µM*, FLuc modulator -1%, ELG1 genotox -7%, Rab9 promoter act -4%, ELG1 FLuc counter 9%, ELG1 Luc conf 3.2µM*, ELG1-Luc MMS 14µM*, ELG1 5-FU inconclusive, ELG1 MMS cell inconclusive, Cell viab unstim inconclusive and FLuc biochem -2%.
COc1ccc(CC(=O)N2CCN(c3ccccn3)CC2)cc1OC was read as SMN2 splice up 10%, NPC1 prom act -1%, ELG1 DNA repair -2%, FLuc modulator 3%, ELG1 genotox 1% and Rab9 promoter act -1%.
COc1cc(CC2COC(=O)C2(O)Cc2ccc(O)c(OC)c2)ccc1O (configuration not stated) was read as NPC1 prom act -23%, ELG1 DNA repair 1.5µM*, FLuc modulator -1%, ELG1 genotox -8%, Rab9 promoter act -24%, ELG1 Luc conf inconclusive, ELG1-Luc MMS 3.5µM*, ELG1 5-FU -2%, ELG1 MMS cell 2.8µM* and Cell viab unstim inconclusive.
`CN(CC1CCCO1)S(=O)(=O)c1ccc(C(=O)Nc2nc3cc4c(cc3s2)OCO4)cc1` (configuration not stated) gave NPC1 prom act -37%, ELG1 DNA repair 2.6µM*, FLuc modulator -5%, ELG1 genotox -1%, Rab9 promoter act -44%, ELG1 Luc conf 4.4µM*, ELG1-Luc MMS 1.1µM*, ELG1 5-FU -17%, ELG1 MMS cell 1.1µM* and Cell viab unstim inconclusive.
Cc1[nH]n(-c2nc(-c3ccc(Cl)cc3)cs2)c(=O)c1N=Nc1ccc(O)cc1 was read as NPC1 prom act -49%, ELG1 DNA repair 4.1µM*, FLuc modulator inconclusive, ELG1 genotox -13%, Rab9 promoter act -69%, ELG1 Luc conf 16µM*, ELG1-Luc MMS 16µM*, ELG1 5-FU inconclusive, ELG1 MMS cell 28µM* and Cell viab unstim inconclusive.
`CN(C)c1ccc(C(=O)NNC(=O)Nc2ccccc2)cc1` gave SMN2 splice up -6%, NPC1 prom act 17%, ELG1 DNA repair inconclusive, FLuc modulator -1%, ELG1 genotox 5% and Rab9 promoter act 24%.
CC(C)(C)OC(=O)NCCCCCNC(=O)c1nc[nH]c1C(=O)NCCCCCNC(=O)OC(C)(C)C was read as ELG1 DNA repair 2.6µM*, ELG1 genotox -12%, ELG1 Luc conf 6.3µM*, ELG1-Luc MMS 14µM*, ELG1 5-FU inconclusive, ELG1 MMS cell 28µM* and Cell viab unstim 16µM*.
For O=C(O)c1cccc(S(=O)(=O)Nc2ccc(OCc3ccccc3)cc2)c1 the results were NPC1 prom act 1%, ELG1 DNA repair 3%, FLuc modulator -8%, ELG1 genotox -4% and Rab9 promoter act -3%.
For COc1ccccc1NS(=O)(=O)c1ccc2nc(CCl)[nH]c2c1 the results were NPC1 prom act -10%, ELG1 DNA repair inconclusive, FLuc modulator 1%, ELG1 genotox 0% and Rab9 promoter act -4%.
For NC(=[SH+])N=N/C=C1/C=CC=CN1.O=S(=O)(O)O.[Fe] the results were SMN2 splice up 1%[9.22 µM].
`Cn1c(=O)c2c(nc(CN3CCc4ccccc4C3)n2Cc2ccccc2F)n(C)c1=O` gave SMN2 splice up -45%, NPC1 prom act 0%, ELG1 DNA repair inconclusive, FLuc modulator 2%, ELG1 genotox -11%, Rab9 promoter act -8%, ELG1 Luc conf 8.9µM*, ELG1-Luc MMS -28%, ELG1 5-FU inconclusive, ELG1 MMS cell 9% and Cell viab unstim -15%.
CCCc1cc(C(=O)Nc2sc(C)c(CC)c2C#N)no1 was read as SMN2 splice up 6%, NPC1 prom act 6%, ELG1 DNA repair 24%, FLuc modulator -14%, ELG1 genotox 7% and Rab9 promoter act 0%.
Screening CCOC(=O)c1ccc(CN(Cc2ccccc2)S(=O)(=O)c2ccc(C)cc2)cc1 returned FLuc modulator -15%.
`COCCN(CCOC)c1nc(C)nc2c1nc(-c1ccccc1)n2CC1CCN(C)CC1` gave SMN2 splice up -1%.
For O=C(CCN1C(=O)NC2(CCCC2)C1=O)Nc1ccc(-c2nc3ccccc3s2)cc1 the results were NPC1 prom act 0.89µM*, ELG1 DNA repair inconclusive, ELG1 genotox inconclusive, Rab9 promoter act 0.45µM*, ELG1 FLuc counter 120%, Cell viab unstim inconclusive and FLuc biochem 3.7µM*.
